# From ChEMBL document CHEMBL3988442, “University of Dundee, Small-Polar-MMV Screening Library” (2021)
# For some of these results: Measured potencies and affinities stand elsewhere.
# What was measured:
# Set-up in all cases: scale not given: direction of the effect not stated beside the values
# [1] = target: Protein translocase subunit SecA (Escherichia coli (strain K12)) (UniProt P10408); assay: Assay to Identify E. coli SecA ATPase Inhibitors; assay type: functional; conditions: 30 µM
# [2] = target: T1, Ubiquitin-activating enzyme e1, putative (Leishmania donovani (strain BPK282A1)) (UniProt E9BSI1); assay: Leishmania donovani Ubiquitin Activating Enzyme (LdE1); assay type: functional; conditions: 30 µM
# T1 sequence (whole entry): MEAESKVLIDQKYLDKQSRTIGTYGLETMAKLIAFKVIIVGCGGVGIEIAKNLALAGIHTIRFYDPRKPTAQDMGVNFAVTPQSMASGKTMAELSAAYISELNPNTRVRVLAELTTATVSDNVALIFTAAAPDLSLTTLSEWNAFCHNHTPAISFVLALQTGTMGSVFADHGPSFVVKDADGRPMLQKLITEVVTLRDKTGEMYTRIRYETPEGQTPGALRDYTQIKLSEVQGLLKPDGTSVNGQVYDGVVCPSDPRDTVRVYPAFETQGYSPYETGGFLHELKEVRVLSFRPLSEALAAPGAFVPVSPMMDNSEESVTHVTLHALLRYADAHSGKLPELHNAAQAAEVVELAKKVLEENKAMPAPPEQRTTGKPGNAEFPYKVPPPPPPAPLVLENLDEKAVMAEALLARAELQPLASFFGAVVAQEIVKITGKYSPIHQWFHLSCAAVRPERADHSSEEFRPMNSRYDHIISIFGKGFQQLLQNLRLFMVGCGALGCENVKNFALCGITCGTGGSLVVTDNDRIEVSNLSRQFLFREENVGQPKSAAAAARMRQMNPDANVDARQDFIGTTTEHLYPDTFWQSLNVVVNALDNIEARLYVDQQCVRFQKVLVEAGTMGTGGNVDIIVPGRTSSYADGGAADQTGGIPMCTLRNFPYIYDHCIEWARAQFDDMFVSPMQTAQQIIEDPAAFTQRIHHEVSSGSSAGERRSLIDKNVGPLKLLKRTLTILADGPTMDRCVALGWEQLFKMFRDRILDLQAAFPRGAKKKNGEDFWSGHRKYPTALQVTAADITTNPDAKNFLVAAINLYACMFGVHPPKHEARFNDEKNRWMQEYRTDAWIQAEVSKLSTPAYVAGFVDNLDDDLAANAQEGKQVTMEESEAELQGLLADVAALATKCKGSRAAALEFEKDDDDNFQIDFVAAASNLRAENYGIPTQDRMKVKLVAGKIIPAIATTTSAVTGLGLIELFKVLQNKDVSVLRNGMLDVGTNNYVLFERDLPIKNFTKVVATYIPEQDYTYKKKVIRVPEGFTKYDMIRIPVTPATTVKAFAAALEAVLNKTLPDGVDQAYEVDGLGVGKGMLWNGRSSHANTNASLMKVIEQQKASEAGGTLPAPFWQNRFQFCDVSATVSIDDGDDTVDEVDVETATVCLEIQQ
# [3] = target: AMP-activated protein kinase, AMPK (Homo sapiens) (UniProt P54646+O43741+P54619+Q9UGJ0+Q9Y478+Q13131+Q9UGI9); assay: AMP-dependent Kinase enzyme assay. An in vitro enzyme assay that detects ADP turnover that is directly proportional to AMPK activity. This uses naive AMPK that is activated during the assay with MK-8722; assay type: functional; conditions: 30 µM
# [4] = target: Sialic acid-binding Ig-like lectin 9 (Homo sapiens) (UniProt Q9Y336); assay: Hs-Siglec9 ALPHAscreen SOP 20170721; conditions: 10 µM
# Trypanosoma cruzi = assay: Trypanosoma cruzi phosphomannomutase and mannose-1-phosphate guanylyltransferase assay; assay type: functional; conditions: 10 µM
# [5] = target: T2, Arginase-2, mitochondrial (Homo sapiens) (UniProt P78540); assay: in vitro enzyme assay to detect the production of urea directly proportional to the activity of Arginase II; assay type: functional; conditions: 33.3 µM; further: in the data most compounds retested in dose-response had high values
# T2 sequence (whole entry): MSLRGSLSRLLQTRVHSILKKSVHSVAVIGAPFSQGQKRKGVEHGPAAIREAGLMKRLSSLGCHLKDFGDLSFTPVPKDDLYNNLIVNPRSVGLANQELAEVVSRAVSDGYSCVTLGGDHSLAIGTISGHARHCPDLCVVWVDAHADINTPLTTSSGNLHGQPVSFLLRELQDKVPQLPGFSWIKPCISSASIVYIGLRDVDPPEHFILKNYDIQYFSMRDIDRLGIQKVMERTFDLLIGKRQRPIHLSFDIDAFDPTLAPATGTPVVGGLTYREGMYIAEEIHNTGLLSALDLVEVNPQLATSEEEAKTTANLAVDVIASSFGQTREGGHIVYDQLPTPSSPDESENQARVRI
# [6] = target: T3, Proteasome subunit beta (Trypanosoma cruzi) (UniProt O96673); assay: Trypanosoma cruzi proteasome chymotrypsin-like activity (TcProtChymo) assay.; further: in the data most compounds retested in dose-response had high values; assay type: functional; conditions: 9.37 µM
# T3 sequence (whole entry): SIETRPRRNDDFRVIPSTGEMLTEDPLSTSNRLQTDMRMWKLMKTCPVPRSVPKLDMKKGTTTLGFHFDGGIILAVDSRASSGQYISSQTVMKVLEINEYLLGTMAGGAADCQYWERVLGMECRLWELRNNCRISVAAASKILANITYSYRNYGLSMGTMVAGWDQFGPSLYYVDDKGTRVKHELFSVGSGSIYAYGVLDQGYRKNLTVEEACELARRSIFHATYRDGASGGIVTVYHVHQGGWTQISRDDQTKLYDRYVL
# Homo sapiens = species: Homo sapiens; assay: To identify inhibition of the IFN signalling (Jak-Stat) pathway via expression of an eGFP reporter gene under the control of an IFN-stimulated response element (ISRE) containing MxA promoter.; assay type: functional; conditions: 30 µM
# [7] = target: T4, Tyrosyl-tRNA synthetase, putative (Trypanosoma cruzi (strain CL Brener)) (UniProt Q4DSP6); assay: Trypanosoma cruzi tyrosyl tRNA synthetase (TcYRS) _High Tyrosine SOP; assay type: functional; conditions: 30 µM; further: in the data most compounds retested in dose-response had high values
# T4 sequence (whole entry): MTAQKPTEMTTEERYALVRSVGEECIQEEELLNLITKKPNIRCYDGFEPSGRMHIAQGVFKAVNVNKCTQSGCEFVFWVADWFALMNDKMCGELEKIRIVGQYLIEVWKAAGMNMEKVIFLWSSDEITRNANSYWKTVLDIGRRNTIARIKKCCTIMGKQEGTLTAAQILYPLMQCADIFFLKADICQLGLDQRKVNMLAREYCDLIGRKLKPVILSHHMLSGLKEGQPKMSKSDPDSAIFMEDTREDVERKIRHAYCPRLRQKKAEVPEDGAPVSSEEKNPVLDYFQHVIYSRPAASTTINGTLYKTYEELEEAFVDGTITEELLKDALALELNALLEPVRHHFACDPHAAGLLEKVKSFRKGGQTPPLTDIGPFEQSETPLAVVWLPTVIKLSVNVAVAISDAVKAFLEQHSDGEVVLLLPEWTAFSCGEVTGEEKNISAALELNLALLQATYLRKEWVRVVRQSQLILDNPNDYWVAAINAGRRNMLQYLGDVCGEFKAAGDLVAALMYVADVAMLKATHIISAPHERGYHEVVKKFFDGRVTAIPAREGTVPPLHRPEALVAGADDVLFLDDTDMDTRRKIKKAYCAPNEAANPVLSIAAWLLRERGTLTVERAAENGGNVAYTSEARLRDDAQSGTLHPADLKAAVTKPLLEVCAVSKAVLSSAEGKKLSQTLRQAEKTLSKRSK
# [8] = target: T4, Tyrosyl-tRNA synthetase, putative (Trypanosoma cruzi (strain CL Brener)); assay: Trypanosoma cruzi tyrosyl tRNA synthetase (TcYRS) SOP; assay type: functional; conditions: 30 µM
# [9] = target: Chromo domain-containing protein 1 (Saccharomyces cerevisiae (strain ATCC 204508 / S288c) (Baker's yeast)) (UniProt P32657); assay: ScCHD-1 Enzyme Inhibition Assay; assay type: functional; conditions: 30 µM; further: in the data most compounds retested in dose-response had high values
# Chain of Chromo domain-containing protein 1 (Saccharomyces cerevisiae (strain ATCC 204508 / S288c) (Baker's yeast)) (P32657 whole entry, the tested form may be a part): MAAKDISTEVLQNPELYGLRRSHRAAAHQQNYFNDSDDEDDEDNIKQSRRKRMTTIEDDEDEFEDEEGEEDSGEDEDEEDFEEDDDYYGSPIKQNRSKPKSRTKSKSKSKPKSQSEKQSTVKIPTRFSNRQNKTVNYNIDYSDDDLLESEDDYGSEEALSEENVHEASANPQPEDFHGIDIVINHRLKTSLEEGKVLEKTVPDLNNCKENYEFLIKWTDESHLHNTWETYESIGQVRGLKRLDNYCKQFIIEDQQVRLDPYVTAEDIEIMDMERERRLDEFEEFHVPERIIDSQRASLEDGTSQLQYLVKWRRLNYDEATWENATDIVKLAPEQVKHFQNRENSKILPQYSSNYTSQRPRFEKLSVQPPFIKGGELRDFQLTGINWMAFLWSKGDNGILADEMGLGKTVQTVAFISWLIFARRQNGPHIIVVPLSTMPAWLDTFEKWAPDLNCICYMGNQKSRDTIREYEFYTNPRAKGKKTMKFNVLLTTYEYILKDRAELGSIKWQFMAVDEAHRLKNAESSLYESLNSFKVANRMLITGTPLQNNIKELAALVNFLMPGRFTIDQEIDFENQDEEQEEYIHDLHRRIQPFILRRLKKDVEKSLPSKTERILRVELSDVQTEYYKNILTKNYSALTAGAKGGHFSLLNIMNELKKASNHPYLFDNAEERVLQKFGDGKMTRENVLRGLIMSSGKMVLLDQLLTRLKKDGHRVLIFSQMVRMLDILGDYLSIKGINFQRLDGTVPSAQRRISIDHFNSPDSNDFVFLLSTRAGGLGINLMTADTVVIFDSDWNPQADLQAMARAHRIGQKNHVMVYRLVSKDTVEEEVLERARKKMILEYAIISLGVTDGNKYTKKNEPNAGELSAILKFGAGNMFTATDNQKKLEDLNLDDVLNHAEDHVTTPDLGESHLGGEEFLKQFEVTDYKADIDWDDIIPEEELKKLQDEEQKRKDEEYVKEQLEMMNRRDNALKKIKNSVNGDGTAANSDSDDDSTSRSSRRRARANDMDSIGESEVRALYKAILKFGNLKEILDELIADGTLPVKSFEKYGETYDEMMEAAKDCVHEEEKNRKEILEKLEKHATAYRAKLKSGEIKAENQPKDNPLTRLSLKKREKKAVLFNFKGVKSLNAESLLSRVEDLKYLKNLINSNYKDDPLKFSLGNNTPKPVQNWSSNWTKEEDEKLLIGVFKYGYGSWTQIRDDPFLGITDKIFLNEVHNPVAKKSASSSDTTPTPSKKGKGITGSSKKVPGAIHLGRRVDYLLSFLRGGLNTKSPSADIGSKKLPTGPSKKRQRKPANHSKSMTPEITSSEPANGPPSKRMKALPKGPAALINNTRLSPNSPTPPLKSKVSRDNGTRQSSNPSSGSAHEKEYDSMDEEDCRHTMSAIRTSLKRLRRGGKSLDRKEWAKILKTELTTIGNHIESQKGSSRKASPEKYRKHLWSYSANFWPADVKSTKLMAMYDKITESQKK
# Chain of Protein translocase subunit SecA (Escherichia coli (strain K12)) (P10408 whole entry): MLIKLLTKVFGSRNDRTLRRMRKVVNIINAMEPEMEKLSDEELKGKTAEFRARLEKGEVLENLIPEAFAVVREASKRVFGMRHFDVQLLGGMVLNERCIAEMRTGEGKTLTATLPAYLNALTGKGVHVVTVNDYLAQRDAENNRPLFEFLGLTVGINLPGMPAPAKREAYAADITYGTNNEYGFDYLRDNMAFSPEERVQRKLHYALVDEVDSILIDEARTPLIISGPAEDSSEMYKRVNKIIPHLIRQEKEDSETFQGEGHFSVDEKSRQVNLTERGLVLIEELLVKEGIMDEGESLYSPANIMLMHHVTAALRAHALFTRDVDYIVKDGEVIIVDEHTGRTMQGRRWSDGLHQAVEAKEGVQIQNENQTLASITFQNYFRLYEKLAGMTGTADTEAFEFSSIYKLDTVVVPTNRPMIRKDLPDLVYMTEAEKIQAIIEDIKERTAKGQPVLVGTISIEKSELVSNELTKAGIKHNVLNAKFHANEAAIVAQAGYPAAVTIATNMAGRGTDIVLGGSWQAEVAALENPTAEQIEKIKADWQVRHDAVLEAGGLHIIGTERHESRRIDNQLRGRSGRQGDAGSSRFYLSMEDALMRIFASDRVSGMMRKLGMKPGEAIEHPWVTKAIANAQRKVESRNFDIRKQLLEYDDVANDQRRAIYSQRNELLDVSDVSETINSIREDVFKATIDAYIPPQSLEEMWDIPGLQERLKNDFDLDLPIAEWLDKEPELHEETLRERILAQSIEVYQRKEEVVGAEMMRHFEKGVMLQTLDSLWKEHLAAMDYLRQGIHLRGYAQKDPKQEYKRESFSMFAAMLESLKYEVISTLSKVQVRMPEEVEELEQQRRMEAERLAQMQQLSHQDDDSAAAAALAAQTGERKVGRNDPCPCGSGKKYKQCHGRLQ
# Chain of Sialic acid-binding Ig-like lectin 9 (Homo sapiens) (Q9Y336 whole entry): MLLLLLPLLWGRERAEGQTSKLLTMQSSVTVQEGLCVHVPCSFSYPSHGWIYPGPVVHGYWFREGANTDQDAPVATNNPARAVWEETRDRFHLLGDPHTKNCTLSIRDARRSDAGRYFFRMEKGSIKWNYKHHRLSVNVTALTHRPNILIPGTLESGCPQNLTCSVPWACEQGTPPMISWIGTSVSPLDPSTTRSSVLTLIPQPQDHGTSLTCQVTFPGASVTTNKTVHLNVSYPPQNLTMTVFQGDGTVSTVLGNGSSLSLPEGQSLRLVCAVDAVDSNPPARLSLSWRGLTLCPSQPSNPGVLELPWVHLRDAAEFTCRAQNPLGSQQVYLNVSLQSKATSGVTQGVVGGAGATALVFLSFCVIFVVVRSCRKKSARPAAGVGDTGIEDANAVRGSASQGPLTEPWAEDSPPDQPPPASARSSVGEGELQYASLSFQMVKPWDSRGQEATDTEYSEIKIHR
SMILES,Percent Effect [1] [%],Percent Effect [2] [%],Percent Effect [3] [%],Percent Effect [4] [%],Percent Effect (Trypanosoma cruzi) [%],Percent Effect [5] [%],Percent Effect [6] [%],Percent Effect (Homo sapiens) [%],Percent Effect [7] [%],Percent Effect [8] [%],Percent Effect [9] [%]
Cc1nsc(C(=O)N2CCc3ccccc3C2)n1,-7.16,13,-4.33,-9.01,4.44,-1.94,5.22,3.35,3.17,8.97,-9.64
c1cc2n(n1)CC(CNCc1ccc(OC3CCCCC3)nc1)CN2 (stereo unspecified),-2.12,18.2,1.34,5.86,7.49,-1.78,5.41,-2.37,9.71,21.9,-7.9
NC(=O)CC1CCN(C(=O)CCOc2ccc(Cl)cc2)CC1,-3.65,10.5,2.65,4.69,0.752,-4.6,8.19,1.27,6.37,12.2,-8.66
COCC(=O)N(C)Cc1ccc(Cl)c(Cl)c1,-4.08,-2.63,8.5,7.96,-3.21,-5.92,21.2,10.7,0,2.6,-8.73
O=C(c1ccc[nH]1)N1CCCC(c2cc(C(F)(F)F)[nH]n2)C1 (stereo unspecified),-5.38,-10.5,1.16,17.4,-4.39,-1.08,-0.0846,35.6,3.45,6.17,-3.1
CCc1cnc(N)nc1NCCN1CCCCC1,-4.23,13,1.45,11.9,6.59,2.76,7.16,4.63,7.53,16.1,-7.73
Cc1nc(C2CCCN(C(=O)c3ccco3)C2)no1 (stereo unspecified),-7.21,1.27,1.16,-2.53,-0.308,-0.645,1.37,16,1.04,-7.59,-4.36
O=C(NCC1CC1)C1CSCN1S(=O)(=O)c1cccc(F)c1 (stereo unspecified),-1.87,8.22,-0.192,-1.84,2.94,-0.455,25,-0.563,4.3,12.5,-3.76
CC(=O)Nc1nc(C(=O)N2CCCC2c2ccccc2C)cs1 (stereo unspecified),-3.82,10.4,8.63,1.33,-8.24,4.27,3.21,31.4,5.83,9.76,-5.39
Cc1nnc(NC(=O)NC2CCOc3ccccc32)s1 (stereo unspecified),-3.11,5.48,-3.94,7.64,1.59,-4.39,12.8,-9.09,12.5,23.5,1.07
Cn1cccc1C1CCCN1C(=O)NCCCn1cccn1 (stereo unspecified),-1.96,2.67,-3.95,-0.718,-0.0974,-2.08,6.28,8.34,4.92,8.64,-1.47
